This is a sample that favours compounds with a hit; in the whole collection about 2.5% have one here.
VACV mCherry inh: inhibitors of vaccinia virus infection (mCherry reporter signal) | Vaccinia virus mCherry reporter infection, fluorescence | Potency, µM (doses to about 36.5 µM), for inactives: top-dose activity change, negative = inhibition, actives largely listed as inhibitors | hit rate 0.63% among 310,000; calls by dose curve; tested in A549 cells; further: nearly all actives have a fitted effect of over 35% in size
LASV entry inh: Lassa virus entry inhibition; Lassa virus pseudotype entry inhibition, cell reporter; Potency, µM (doses to about 37.9 µM), for inactives: at the highest dose activity change, negative = inhibition, actives largely listed as inhibitors; hit rate 1.2% among 300,000; AID 540256; calls by dose curve; tested in HEK293 cells; further: nearly all actives have a fitted effect of over 50% in size
VACV Venus inh: inhibitors of vaccinia virus (Venus reporter); Vaccinia virus Venus reporter expression, fluorescence; Potency, µM (doses to about 36.5 µM), for inactives: at the top dose activity change, negative = inhibition, hits mostly inhibitors; hit rate 0.46% among 330,000; calls by dose curve; tested in A549 cells; further: nearly all actives have a fitted effect of over 30% in size
Marburg entry inh: Marburg virus entry inhibition. Marburg virus pseudotyped entry inhibition, cell reporter. Potency, µM (doses to about 37.8 µM), without a hit: top-dose activity change, negative = inhibition, most hits filed as inhibitors. hit rate 1.8% among 300,000; calls by dose curve; tested in HEK293 cells
* hit, by the source's call; i = inactive; ? = inconclusive; . = not tested or not shown; ! = not active in a repeat; [ ] = dose if it differs, or a comment. On the % scale 0 is the no-effect control and ±100 the full control effect; potency means the concentration at half of the fitted maximal effect.

SMILES	VACV mCherry inh	LASV entry inh	VACV Venus inh	Marburg entry inh
O=C(NN=C1C[C@@H](O)[C@H](O)[C@H]2[C@@H]3C(=O)N(C4CCCCC4)C(=O)[C@@H]3CC[C@@H]12)OCc1ccccc1	.	.	.	-13%[14.2 µM]
Cc1cc(N(C)C)cc(C)c1/C=C/c1cc[n+](C)c2ccccc12	-27%	.	-23%	.
O=C(NCc1cccnc1)c1cnn(-c2ncc3c(n2)-c2ccccc2CCC3)c1C1CC1	-16%	.	-9%	.
CCC(=O)N1c2ccccc2C(C)(c2ccccc2)CC1(C)C (stereo not given)	-7%	18%[46.1 µM]	0%	-24%[46.1 µM]
c1ccc(-c2cn3c(n2)-c2ccccc2C3)cc1	-13%	4.5µM*	-26%	?
CC(C)COc1ccc(CC(=O)NO)cc1	-23%	.	-6%	.
O=S(=O)(/C(=C/c1ccc(C(F)(F)F)cc1)c1nc2ccccc2[nH]1)c1ccccc1	10µM*	?	10µM*	11µM*
C=C(C)COc1ccc(-c2[nH]ncc2Oc2ccccc2OC)c(O)c1	?	?	?	-17%
COCC(=O)Nc1cc(C(=O)N2CCc3ccccc3C2)c2c(c1)nc(-c1ccncc1)n2C	-10%	.	-8%	.
Cc1cnc2ccccc2c1C	-14%	.	-4%	.
Cn1c(CN2CCCC2)nc2cc(NC(=O)c3ccc(Cl)cc3)ccc21	-13%	20%	-28%	-28%
CN(C)c1ccc(/C=C2\C(=O)/C(=C\c3ccc(N(C)C)cc3)c3ccccc32)cc1	i	.	-3%	.
COC(=O)[C@H]1[C@H]2C[C@@H]3c4[nH]c5cc(OC)ccc5c4CCN3C[C@H]2C[C@@H](OC(=O)c2cc(OC)c(OC)c(OC)c2)[C@@H]1OC	i	7.3µM*	-21%	10µM*
CN(C)c1ccc(/C=C/C(O)=C2/C(=O)N(C)C3(C)CC2c2ccccc2O3)cc1 (stereo not given)	.	.	.	1%
O=[N+]([O-])c1ccc(CSc2ccc(-c3ccccn3)nn2)cc1	-8%	-1%[46.1 µM]	-15%	14%[46.1 µM]
CS(=O)(=O)c1cccc(-c2nnc(NC(=O)c3ccc(S(=O)(=O)N4CCCC4)cc3)o2)c1	i	-8%	-7%	3%
O=C(c1cc(-c2ccccc2)nc2ccccc12)N1CCCC1	1%	15%[46.1 µM]	-4%	?
C(=C\c1ccnc2ccccc12)/c1ccccc1	-23%	.	-19%	.
COC(=O)Cn1nnc(N2CCOCC2)n1	-3%	-3%	-10%	9%[46.1 µM]
COc1ccc(C(=O)CC(=O)C(=O)Nc2ccc(C)cc2Cl)cc1	i	?	-5%	?
O=C(NC(=S)Nc1ccc(N2CCCCC2)c(Cl)c1)c1ccc2c(c1)OCCO2	?	?	?	1.4µM*
O=c1c2ccc(Cl)cc2nc(-c2cccc(C(F)(F)F)c2)n1O	?	2.5µM*	?	?
CC1(C)CC(NC(=O)C2=C(C(=O)NC3CC(C)(C)NC(C)(C)C3)CCCC2)CC(C)(C)N1	.	.	.	-17%
CCCCNC(=O)C(CC)n1c(SCc2cccc(F)c2)nc2ccncc21 (stereo not given)	3%	.	-13%	.
O=C(/C=C\c1ccc(O)cc1)c1ccc(O)cc1O	.	.	.	10µM*
SMILES	VACV mCherry inh	LASV entry inh	VACV Venus inh	Marburg entry inh
CC(C)C[C@H]1COc2c(Cl)cccc2S(=O)(=O)N1Cc1ccc(Cl)cc1	.	-14%[46.1 µM]	.	.
COc1cc(=O)n2c(c1C(=O)NCc1ccco1)CCN(C(=O)c1ccc(C)c(C)c1)CC2	-22%	.	-10%	.
Cc1cc(NC(=O)CSc2nc3cc(Cl)ccc3o2)no1	-8%	4%[46.1 µM]	3%	13%[46.1 µM]
CC1CN(Cc2cccn2-c2cccnc2)Cc2cc(Cl)ccc2O1 (stereo not given)	-10%	.	2%	.
CCn1c(C)nc2cc(C(=O)N/N=C/c3cccc(O)c3O)ccc21	13µM*	?	?	?
Cc1ncc2c(c1CNC(=O)c1ccc3c(c1)OCO3)CCN(C(=O)c1cnsn1)C2	-10%	.	-6%	.
CN(C)c1ccc(/C=C/c2ccnc3c(O)ccc(O)c23)cc1	0%	.	-12%	.
O/C(=C\c1ccc2ccccc2n1)c1ccc(O)cc1O	-11%	?	4%	7.1µM*
CCC1CC2C(=O)C(c3nc(C)cs3)=COC2CC1O (stereo not given)	.	.	.	0%[46.1 µM]
C/C(Cl)=C\Cn1c(NCCc2ccccc2)nc2c1c(=O)n(C)c(=O)n2C	?	4.6µM*	-27%	3.7µM*
COc1ccc(C(=O)c2cc([N+](=O)[O-])ccc2N2CCN(C)CC2)cc1	?	-24%	-27%	7.1µM*
CCOC(=O)c1ccc(NC(=O)c2nc(S(=O)(=O)Cc3ccccc3)ncc2Cl)cc1	?	?	?	11µM*
CCn1nc(-c2cccs2)nc2c(=O)n(C)c(=O)nc1-2	.	?	0.79µM*	0.89µM*
COc1ccccc1/C=N/NC(=O)c1c(-c2ccccc2)noc1C	-1%	12%[46.1 µM]	-15%	1%[46.1 µM]
O=C(NCc1ccccc1)C(=O)NCC1OCCN1S(=O)(=O)c1ccc([N+](=O)[O-])cc1 (stereo not given)	10µM*	.	?	.
O=C1c2ccccc2C(=O)c2[nH]c(=O)[nH]c21	1.3µM*	10µM*	2.8µM*	?
Oc1ccccc1O	-13%	?	-7%	2.5µM*!
C=CCC[C@H](Cc1ccc(F)cc1)C(=O)OC[C@@H](NC(=O)[C@@H](CC=C)CC(=O)N[C@@H](CO)Cc1ccccc1)C(C)(C)C	?	.	10µM*	.
COC(=O)c1sc2ncccc2c1OCc1ccc(Cl)cc1	.	-9%	.	8.2µM*
O=C1c2[nH]nc(-c3ccccc3O)c2C(c2ccccc2)N1Cc1ccco1 (stereo not given)	-24%	1.5µM*	?	?
O=C(N/N=C/c1ccco1)C1CC1c1ccccc1 (stereo not given)	-6%	18µM*	-4%	27%
O=C(/C=C\Nc1ccc2c(c1)OCO2)c1cccs1	-20%	?	-16%	?
N/C(=N\OC(=O)c1cccc(Cl)c1)c1ccccn1	-6%	7.9µM*	-9%	3.7µM*
Cc1ccc(OCCSc2ncccn2)c(C)c1	i	10µM*	-16%	?
C=CCCc1ccc(C#N)c(SCc2c(C(=O)OCC)c3cc(OC(C)=O)c(Br)cc3n2C)n1	i	7.9µM*	-4%	?
Cc1cc(C)cc(C(=O)N2CC(C)SC2=Nc2cccc(S(=O)(=O)N(C)C)c2)c1 (stereo not given)	?	?	-26%	?
CCCNC(=O)c1ccc(COc2ccc(CCC)cc2OC)o1	i	6.3µM*	-20%	0%[46.1 µM]
C/C(=N/O)C(=O)NCCCn1ccnc1	.	.	.	20%[46.1 µM]
COc1ccccc1C(CNC(=S)NCc1ccccc1)N1CCCC1 (stereo not given)	-16%	0%[46.1 µM]	-28%	5.6µM*
CC(=O)Nc1nc(-c2ccc3c(c2)CCN3S(C)(=O)=O)cs1	-28%	-23%	-27%	8%[46.1 µM]
